# Measurements: PubChem BioAssay AID652136 (The Scripps Research Institute Molecular Screening Center, 2013)
# Screen size: about 2,400 compounds; about 1,900 (79%) were called active.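 How the source made its calls: active means inhibition above the mean of all tested compounds plus 3 SD (cut at about 3% in these data); inactive means the rest.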 So high a share suggests a set chosen from earlier hits. Only a sample is shown.
# Assay: SF-1 AF-2 mutant transactivation artefacts – cell-based, luminescence, counter-screen for DAX1 inhibitor project (AID 652136);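 further: 0% = DAX-1 transfected cells with DMSO and 100% = cells without DAX-1 with DMSO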
# Conditions: HEK293 StAR-luciferase, SF-1 AF2 mutant, at 6.8 µM, hits give high values
row,Compound,inhibition
1,OC(c1ccccc1)c1nc(-c2cnc3ccccc3c2)cs1 (stereo unspecified),6.87% (active)
2,Nc1ccc2nn(-c3ccc(Cl)cc3)nc2c1,10.2% (active)
3,O=C(Nc1ccc(NC(=O)c2cccs2)cn1)c1ccco1,6.87% (active)
4,Nc1c(C(=O)Nc2ccc3c(c2)OCCO3)nnn1Cc1ccccc1,7.14% (active)
5,Cc1nc(NC(=O)c2ccc3c(c2)OCCO3)ccc1Br,7.07% (active)
6,Cc1ccccc1OCC(=O)Nc1ccc2c(c1)ncn2C,5.06% (active)
7,COc1ccc2nc(-c3ccccn3)ccc2c1,5.03% (active)
8,CCOc1cccc(/C=C/c2ccc3ccccc3n2)c1OC(C)=O,2.8% (inactive)
9,CCCOc1ccc(C(=O)NCCc2ccccc2)cc1,4.75% (active)
10,COc1ccc(Nc2ncc(F)c(N3CCOCC3)n2)cc1,7.01% (active)
11,CC(C)Cc1cc(C(=O)NCCc2ccccc2)no1,4.55% (active)
12,C=CCn1c(SCC(=O)Nc2ccc(NC(C)=O)cc2)nc2sc(C)c(C)c2c1=O,-2.48% (inactive)
13,Cc1csc(SCC(=O)Nc2sccc2C#N)n1,10.8% (active)
14,CCc1ccc(NC(=O)N2CCc3ccccc3C2)cc1,2.82% (inactive)
15,COc1ccc2nc(SCc3ccccc3)nc(C)c2c1,8.35% (active)
16,Cc1cc(C(=O)NCCc2ccc(Cl)cc2)c(C)o1,2.83% (inactive)
17,Cc1nn(-c2ccc([N+](=O)[O-])cc2)c(N)c1-c1ccccc1,6.97% (active)
18,COc1ccc(CCOC2OC(CO)C(OC(=O)/C=C/c3ccc(O)c(OC)c3)C(O[C@H]3O[C@@H](C)[C@H](O)[C@@H](O)[C@H]3O)C2O)cc1O (stereo partly specified),1.22% (inactive)
19,Cc1ccc(-c2nc3ccc(Br)cn3c2Cc2ccccc2C(F)(F)F)cc1,3.81% (active)
20,Clc1ccc(Nc2nc(-c3cccs3)cs2)nc1,7.52% (active)
21,O=C(NCC1(N2CCCCC2)CCCCC1)c1ccc(NS(=O)(=O)c2ccc(F)cc2)cc1,6.24% (active)
22,CC(C)c1ccc(Nc2nnc(SCC(=O)c3nnc(-c4ccccc4)o3)s2)cc1,5.91% (active)
23,CSCCC(NC(=O)c1ccco1)C(=O)Nc1cc(C)ccn1 (stereo unspecified),7.83% (active)
24,O=C(NCCc1ccc(F)cc1)c1ccc2nccnc2c1,8.87% (active)

row,Compound,inhibition
1,COC(=O)Nc1nc2ccc(C(=O)C3CC3)cc2[nH]1,-5.19% (inactive)
2,COc1cc(C2c3cc4c(cc3C(O)C3COC(=O)C23)OCO4)cc(OC)c1OC (stereo unspecified),-5.65% (inactive)
3,Cc1c(C(=O)Nc2ccccn2)oc2ccc(Br)cc12,8.11% (active)
4,CN(C(=O)c1cc2c(=O)n3ccccc3nc2s1)C1CCCCC1,3.77% (active)
5,Cc1ccc(C(=O)NNC(=O)c2ccc3c(c2)OCCO3)cc1,2.35% (inactive)
6,Cc1ccc(N/C=C/C(=O)c2ccccc2)cc1C,4.16% (active)
7,O=C(Nc1ccn(Cc2ccccc2)n1)c1n[nH]c([N+](=O)[O-])c1Cl,3.58% (active)
8,CCCc1cc(C(=O)Nc2ccc(Cl)cn2)cs1,6.47% (active)
9,CCOc1ccc(-c2nnc(-c3ccco3)o2)cc1,3.8% (active)
10,Cc1ccc(S(=O)Cc2ccc(C(=O)N3CCN(C4CCCCC4)CC3)o2)cc1 (stereo unspecified),2.33% (inactive)
11,O=C(O)c1ccc(N/N=C/c2cn(-c3ccccc3)nc2-c2cccs2)cc1,6.77% (active)
12,O=c1c2c(nc3cc(-c4cccc(Cl)c4)[nH]n13)CCCC2,5.64% (active)
13,CCc1ccc2oc(-c3ccc(N)cc3)nc2c1,4.11% (active)
14,CCCc1cc(C(=O)Nc2ccc(C(=O)OC)cc2)cs1,3.67% (active)
15,O=C(c1cc(-c2ccccc2O)on1)N1CCCC1,7.17% (active)
16,O=[N+]([O-])c1ccc2oc(-c3cccc(O)c3)nc2c1,8.65% (active)
17,COc1cc(/C=N/O)ccc1OCc1ccc([N+](=O)[O-])cc1,6.8% (active)
18,CC1CCCN(c2ccc(C(=O)NCCc3ccccc3)cn2)C1 (stereo unspecified),3.59% (active)
19,CC[C@]1(O)CC2CN(CCc3c([nH]c4ccccc34)[C@@](C(=O)OC)(c3cc4c(cc3OC)N(C=O)[C@H]3[C@@](O)(C(=O)OC)[C@H](OC(C)=O)[C@]5(CC)C=CCN6CC[C@]43[C@@H]65)C2)C1 (stereo partly specified),-7.3% (inactive)
20,O=C(NCCc1c[nH]c2ccccc12)c1cc2ccccc2oc1=O,7.29% (active)
21,CC(C)c1ccc(C=NNc2ccc([N+](=O)[O-])cn2)cc1,7.98% (active)
22,O=c1c2c(nc3n1CCCCC3)sc1c(O)cccc12,7.48% (active)
23,COc1ccc(-c2csc(Nc3ccccn3)n2)cc1,5.68% (active)
24,CNCC(O)c1ccc(O)c(O)c1 (stereo unspecified),-2.85% (inactive)

row,Compound,inhibition
1,CCN(CC(=O)Nc1c(F)cccc1F)C(=O)c1cnc(C)cn1,0.25% (inactive)
2,Cc1nc2cc(NC(=O)Nc3cccc(F)c3)ccc2n1C,8.9% (active)
3,O=C(Nc1ccccc1)c1ccc2c(c1)OCCCO2,7.83% (active)
4,Cc1cc(C)c(C)c(S(=O)(=O)N2CCN(C(=O)c3ccc4c(=O)n5c(nc4c3)CCC5)CC2)c1C,-0.34% (inactive)
5,CC1CCN(C(=O)COC(=O)c2cc(=O)[nH]c3ccccc23)CC1,5.98% (active)
6,COc1ccc(/C=C/C(=O)Nc2ccc(C34CC5CC(CC(O)(C5)C3)C4)cc2)cc1OC,-4.01% (inactive)
7,Brc1ccc2nc(N3CCCC3)sc2c1,4.08% (active)
8,CCSc1nnc(NC(=O)c2ccc(C)cc2)s1,6.21% (active)
9,Cc1sc(NC(=O)c2ccc3ncsc3c2)c(C(N)=O)c1C,5.5% (active)
10,CCC(=O)Nc1ccc(-c2ccc(N3CCCCC3)nn2)cc1,2.89% (active)
11,CC(=O)Nc1cccc(-c2csc(Nc3cccc(C)n3)n2)c1,8.58% (active)
12,Fc1ccc2cnc(-c3ccccc3)cc2c1,5.1% (active)
13,Cc1cc(N)n2nc(-c3ccc(C(C)(C)C)cc3)cc2n1,8.64% (active)
14,O=C(Nc1ncccc1O)c1ccc(S(=O)(=O)N2CCCC2)cc1,5.53% (active)
15,CN1OC[C@@H]2CN[C@H](c3ccc(-c4ccccc4)cc3)C[C@@H]21,5.72% (active)
16,O=c1oc(/C=C/c2ccccc2)nc2ccccc12,7.24% (active)
17,COc1ccc(-c2cn3ccc(C)cc3n2)cc1,3.87% (active)
18,COc1cc(OC)c(C(=O)NNC(=O)c2ccc(NS(=O)(=O)c3cccs3)cc2)cc1OC,-0.43% (inactive)
19,COc1ccccc1-c1cc(C(=O)N2CCCCC2)no1,7.48% (active)
20,COc1ccc(CCNC(=O)COC(=O)Cc2ccccc2F)cc1,-0.5% (inactive)
21,C/C(=N\NC(=O)c1ccccc1F)c1ccccn1,-9.06% (inactive)
22,Cc1cc(OCc2cc(C(=O)NCc3cc(C(C)C)no3)no2)cc(C)c1Cl,3.41% (active)
23,CN1CCN(C(=O)c2ccc(-c3ccc(Br)cc3)o2)CC1,4.28% (active)
24,Cc1ccc(-c2nc3ccccc3[nH]2)cc1N,8.86% (active)

row,Compound,inhibition
1,Cc1ccccc1Nc1nc(N)nc(CSc2ccccc2)n1,9.51% (active)
2,NC(=O)CSc1nnc(NC(=O)c2ccc3ccccc3c2)s1,7.69% (active)
3,CC1CCN(CCCNC(=O)CN2C(=O)CSc3ccc(S(=O)(=O)N4CCCCC4)cc32)CC1,1.65% (inactive)
4,O=C(Nc1ccc2ccccc2c1[N+](=O)[O-])c1ccccc1,6.14% (active)
5,COc1ccccc1CCC(=O)OCC(=O)N1CCN(S(=O)(=O)c2ccc(C)cc2C)CC1,1.55% (inactive)
6,c1ccc2[nH]c(-c3nc4ccccc4[nH]3)nc2c1,8.74% (active)
7,COc1cccc(/C=C/C(=O)Nc2ccc3c(c2)OCCO3)c1,3.61% (active)
8,Nc1ccc(C(=O)Nc2ccccc2N)cc1,42.6% (active)
9,CN1CCN(c2ccc(NC(=O)c3ccc4c(c3)OCCO4)cc2Cl)CC1,4.72% (active)
10,Cc1cccc(NC(=O)/C=C/c2ccc3c(c2)OCO3)n1,6.21% (active)
11,O=C(NC(=S)Nc1ccc(Cl)cc1Cl)C1CC1,3.76% (active)
12,O=C(Nc1ccc(Cl)c(Cl)c1)c1ccccc1NC(=O)C1CC=CCC1C(=O)O (stereo unspecified),4.5% (active)
13,O=C(NC(=S)NC1CCCCC1)c1ccc(Cl)cc1,4.24% (active)
14,NS(=O)(=O)c1ccc2nc(NC(=O)C3=COCCO3)sc2c1,5.19% (active)
15,COc1ccc(-c2cn3ccsc3n2)cc1,6.15% (active)
16,COc1ccc(C(=O)NCC[N+](C)(C)C)cc1,1.97% (inactive)
17,Cc1ccc(-n2cc3ccc([N+](=O)[O-])cc3n2)cc1,6.18% (active)
18,COc1ccc(OCc2cc(C(=O)N3CCCC3)no2)c2ccccc12,6.26% (active)
19,Cc1ccnc(NC(=O)CNC(=O)c2ccccc2)c1,2.35% (inactive)
20,CC(C)(O)C#Cc1ccc(CNC[C@H]2O[C@@H](n3cnc4c(=O)[nH]c(N)nc43)[C@H](O)[C@@H]2O)s1,-0.84% (inactive)
21,CC(C)(C)c1csc(NC2=NS(=O)(=O)c3ccccc32)n1,7.77% (active)
22,O=C(O)c1cccc(N=NN2CCCCCC2)c1,8.65% (active)
23,S=C(c1ccc(-c2ccccc2)o1)N1CCCCC1,5.47% (active)
24,Cc1ccnc(NC(=O)CCNS(=O)(=O)c2ccc(C)c(C)c2)c1,9.35% (active)
